Assay [1] deals with Nuclear receptor coactivator 3 (Homo sapiens) (UniProt Q9Y6Q9). The assay is described as follows: NCOA3 GAL4-fusion reporter inhibition – cell-based, luminescence, quadruplicate, confirmation (AID 588792;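 active = mean inhibition over 43.08%, the solvent-only control mean plus 3 SD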;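 also: 0% = DMSO treated cells and 100% = gossypol at 36 µM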). The following applies: HEK293 GAL4-SRC3 luciferase reporter, at 3.6 µM, stronger effect = higher value.
The test system of assay [2] is transactivating tegument protein VP16 (Human herpesvirus 1), Gal4-VP16 luciferase reporter. In words: repression of VP16-driven luciferase reporter – cell-based, luminescence, high throughput, counter-screen for SRC3 inhibitor project (AID 588794). The following applies: mammalian cells, at 3.6 µM, stronger effect = higher value.
For assay [3], the target named is Nuclear receptor coactivator 1 (Homo sapiens) (UniProt Q15788). The assay is described as follows: NCOA1 GAL4-fusion reporter inhibition – cell-based, luminescence, quadruplicate, confirmation (AID 588820;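 active = mean inhibition above 46.68%, the untreated control wells mean plus 3 SD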;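 also: 0% = DMSO wells and 100% = gossypol 36 µM treated wells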). The conditions noted are these: HEK293 GAL4-SRC1 luciferase reporter, at 3.6 µM, stronger effect = higher value. On the technique in general: A reporter such as luciferase makes a cellular process visible.

The nature of assay [4]: repression of VP16-driven luciferase reporter – cell-based, luminescence, high throughput, counter-screen for SRC1 inhibitor project (AID 588824; in the data active = inhibition above about 25%). The following applies: cell-based VP16 transactivation luciferase luminescence; at 3.6 µM; stronger effect = higher value.
Assay [5] can be described thus: StAR promoter reporter inhibitors, counter-screen for LRH-1 inverse agonist project, cell-based, luminescence, high throughput (AID 651611; in the data active = inhibition above about 28%). The following applies: StAR promoter luciferase reporter counterscreen, at 3.6 µM, stronger effect = higher value. For orientation: The purpose of a counterscreen is to sort out artefacts and off-target activity.
The target in assay [6] is Nuclear receptor subfamily 5 group A member 2 (Homo sapiens) (UniProt O00482). The assay is described as follows: NR5A2 activity suppression in reporter cells – cell-based, luminescence, confirmation (AID 651613; in the data active = inhibition above about 42%;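 also: HEK293T cells co-transfected with LRH-1 and StAR promoter luciferase reporter; 0% = vehicle wells and 100% = parental cells lacking receptor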). The following applies: cell-based LRH-1 luciferase reporter, inverse agonism; at 3.6 µM; stronger effect = higher value.
In assay [7] the target is Steroidogenic factor 1 (Homo sapiens) (UniProt Q13285). The assay is described as follows: inverse agonism at SF1 nuclear receptor – cell-based, luminescence, high throughput, counter-screen for LRH-1 inverse agonist project (AID 651614; in the data active = inhibition above about 44%;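 also: cells cotransfected with StAR promoter reporter and SF1 expression vector; 0% = vehicle on cells with receptor and 100% = vehicle on cells lacking receptor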). The following applies: cell-based SF1 luciferase reporter, at 3.6 µM, stronger effect = higher value.
Assay [8] in a line: compounds suppressing VP16-driven luciferase signal – cell-based, luminescence, high throughput, counter-screen for LRH-1 inverse agonist project (AID 651615; in the data active = inhibition above about 33%). The following applies: Gal4-VP16 luciferase reporter cells, at 3.6 µM, stronger effect = higher value.
The test system of assay [9] is transactivating tegument protein VP16 (Human herpesvirus 1). In words: compounds suppressing VP16-driven luciferase signal – cell-based, luminescence, single concentration, counter-screen for SRC2 inhibitor project (AID 652007; in the data active = inhibition above about 36%). The following applies: cell-based VP16 transactivation luciferase reporter, at 8.9 µM, stronger effect = higher value.
For assay [10], the target named is Nuclear receptor coactivator 2 (Homo sapiens) (UniProt Q15596). The assay is described as follows: inhibition of GAL4-SRC2 driven luciferase expression – cell-based, luminescence, HEK293, triplicate, confirmation (AID 652008;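 active = mean inhibition above 46.5%, the solvent-only control mean plus 3 SD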;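 also: 0% = DMSO-treated cells and 100% = Gossypol at 36 µM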). The following applies: HEK293 GAL4-SRC2 luciferase reporter, at 8.9 µM, stronger effect = higher value.

Where “and” joins values, the source holds several entries; their conditions need not be identical. Equal entries are not always repeated. Values without a mark were called inactive. Calls of active or inactive are those of the source. Rule as the data show it, unless noted: active = inhibition above about 30%; inactive = the rest.

In general, inhibition refers to the drop in the measured response relative to a control, in per cent.

Sequence of Nuclear receptor coactivator 1 (Homo sapiens) (Q15788 whole entry, looked up, the tested form may be a part): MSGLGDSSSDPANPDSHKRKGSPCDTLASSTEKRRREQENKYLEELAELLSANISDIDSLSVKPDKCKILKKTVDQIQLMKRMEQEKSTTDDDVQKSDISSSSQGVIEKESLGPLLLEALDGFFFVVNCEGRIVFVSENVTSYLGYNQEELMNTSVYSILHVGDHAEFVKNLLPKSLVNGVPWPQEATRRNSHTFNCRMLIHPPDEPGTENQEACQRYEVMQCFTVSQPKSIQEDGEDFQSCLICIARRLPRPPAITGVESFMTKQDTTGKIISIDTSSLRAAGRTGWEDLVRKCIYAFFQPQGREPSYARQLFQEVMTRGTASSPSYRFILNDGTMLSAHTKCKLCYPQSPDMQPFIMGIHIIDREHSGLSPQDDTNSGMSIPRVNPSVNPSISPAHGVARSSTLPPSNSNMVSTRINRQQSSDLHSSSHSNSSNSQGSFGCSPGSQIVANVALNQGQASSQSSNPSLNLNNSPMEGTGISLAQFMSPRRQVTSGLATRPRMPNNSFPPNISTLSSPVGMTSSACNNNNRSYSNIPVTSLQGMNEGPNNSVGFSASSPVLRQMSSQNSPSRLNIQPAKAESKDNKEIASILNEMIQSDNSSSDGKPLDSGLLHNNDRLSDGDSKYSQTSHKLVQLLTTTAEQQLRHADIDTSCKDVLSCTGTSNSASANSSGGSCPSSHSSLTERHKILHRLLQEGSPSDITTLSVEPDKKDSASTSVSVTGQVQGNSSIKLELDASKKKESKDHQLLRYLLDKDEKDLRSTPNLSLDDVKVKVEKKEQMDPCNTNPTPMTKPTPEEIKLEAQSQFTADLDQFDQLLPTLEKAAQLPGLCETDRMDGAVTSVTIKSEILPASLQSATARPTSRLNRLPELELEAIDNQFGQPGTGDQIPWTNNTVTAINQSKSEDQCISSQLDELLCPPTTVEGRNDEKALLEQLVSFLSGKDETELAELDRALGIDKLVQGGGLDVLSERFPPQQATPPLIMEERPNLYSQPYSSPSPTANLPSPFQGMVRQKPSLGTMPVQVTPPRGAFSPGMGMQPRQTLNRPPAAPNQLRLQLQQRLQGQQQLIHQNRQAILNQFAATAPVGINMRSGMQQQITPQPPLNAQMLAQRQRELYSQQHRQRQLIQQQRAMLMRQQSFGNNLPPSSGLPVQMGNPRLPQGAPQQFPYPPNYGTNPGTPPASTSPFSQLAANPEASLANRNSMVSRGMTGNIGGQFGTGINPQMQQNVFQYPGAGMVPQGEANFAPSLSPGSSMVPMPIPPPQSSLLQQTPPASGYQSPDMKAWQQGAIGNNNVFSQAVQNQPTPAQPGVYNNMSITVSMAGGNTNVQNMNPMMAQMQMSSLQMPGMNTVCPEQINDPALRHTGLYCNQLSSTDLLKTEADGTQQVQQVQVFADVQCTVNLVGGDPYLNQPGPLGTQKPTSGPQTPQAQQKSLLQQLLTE
Sequence of Nuclear receptor coactivator 3 (Homo sapiens) (Q9Y6Q9 whole entry, looked up, the tested form may be a part): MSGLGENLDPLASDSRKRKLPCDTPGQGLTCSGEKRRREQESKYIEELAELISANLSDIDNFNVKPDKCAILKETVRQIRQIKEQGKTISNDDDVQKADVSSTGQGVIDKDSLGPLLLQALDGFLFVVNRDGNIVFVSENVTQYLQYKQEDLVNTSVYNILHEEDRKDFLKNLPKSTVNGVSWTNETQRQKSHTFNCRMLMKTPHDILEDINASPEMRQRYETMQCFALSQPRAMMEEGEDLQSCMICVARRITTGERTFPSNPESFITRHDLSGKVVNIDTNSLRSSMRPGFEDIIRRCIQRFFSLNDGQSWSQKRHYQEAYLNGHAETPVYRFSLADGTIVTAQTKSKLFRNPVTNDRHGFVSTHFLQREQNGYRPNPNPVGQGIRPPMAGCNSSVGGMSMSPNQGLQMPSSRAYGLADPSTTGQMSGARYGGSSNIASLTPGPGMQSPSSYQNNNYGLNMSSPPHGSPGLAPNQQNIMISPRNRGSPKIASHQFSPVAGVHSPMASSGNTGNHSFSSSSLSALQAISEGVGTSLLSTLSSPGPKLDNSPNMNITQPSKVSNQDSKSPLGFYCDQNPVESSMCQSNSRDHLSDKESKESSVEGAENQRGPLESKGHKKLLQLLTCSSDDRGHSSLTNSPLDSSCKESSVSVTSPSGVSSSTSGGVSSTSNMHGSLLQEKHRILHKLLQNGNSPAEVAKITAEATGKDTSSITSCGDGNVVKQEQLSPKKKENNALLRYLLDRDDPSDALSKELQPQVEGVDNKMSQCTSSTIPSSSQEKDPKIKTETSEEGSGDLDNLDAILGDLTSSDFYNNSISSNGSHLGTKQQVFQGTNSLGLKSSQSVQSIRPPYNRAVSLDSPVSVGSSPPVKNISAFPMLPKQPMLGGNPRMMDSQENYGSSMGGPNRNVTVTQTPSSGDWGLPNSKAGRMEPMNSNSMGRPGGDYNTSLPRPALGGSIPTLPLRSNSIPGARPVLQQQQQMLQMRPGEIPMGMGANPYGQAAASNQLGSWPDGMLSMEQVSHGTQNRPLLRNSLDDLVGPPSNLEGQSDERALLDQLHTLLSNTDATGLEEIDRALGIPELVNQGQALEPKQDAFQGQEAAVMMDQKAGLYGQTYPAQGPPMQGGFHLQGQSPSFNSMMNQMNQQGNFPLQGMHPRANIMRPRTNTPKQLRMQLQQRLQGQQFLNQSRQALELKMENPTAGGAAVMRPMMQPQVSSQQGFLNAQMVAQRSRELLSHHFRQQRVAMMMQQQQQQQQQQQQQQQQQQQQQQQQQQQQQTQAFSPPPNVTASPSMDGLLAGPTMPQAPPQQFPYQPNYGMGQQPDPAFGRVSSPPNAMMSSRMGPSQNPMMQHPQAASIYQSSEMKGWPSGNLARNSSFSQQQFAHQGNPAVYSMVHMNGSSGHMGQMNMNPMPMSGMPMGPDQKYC
Sequence of Nuclear receptor subfamily 5 group A member 2 (Homo sapiens) (O00482 whole entry, looked up): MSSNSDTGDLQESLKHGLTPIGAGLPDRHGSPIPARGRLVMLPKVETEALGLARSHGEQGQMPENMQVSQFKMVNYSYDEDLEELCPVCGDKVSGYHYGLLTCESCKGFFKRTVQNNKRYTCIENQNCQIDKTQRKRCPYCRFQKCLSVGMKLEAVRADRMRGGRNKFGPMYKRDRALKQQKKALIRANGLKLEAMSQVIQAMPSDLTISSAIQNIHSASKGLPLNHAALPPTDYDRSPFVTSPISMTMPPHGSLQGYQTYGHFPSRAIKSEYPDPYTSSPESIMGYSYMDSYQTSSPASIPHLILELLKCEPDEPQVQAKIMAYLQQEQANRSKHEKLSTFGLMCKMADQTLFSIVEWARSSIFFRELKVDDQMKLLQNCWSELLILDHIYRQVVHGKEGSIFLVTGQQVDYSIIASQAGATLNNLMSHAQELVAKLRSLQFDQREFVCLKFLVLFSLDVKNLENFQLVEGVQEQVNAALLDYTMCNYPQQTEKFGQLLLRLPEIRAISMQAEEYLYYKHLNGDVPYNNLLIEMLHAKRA
Sequence of Steroidogenic factor 1 (Homo sapiens) (Q13285 whole entry, looked up, the tested form may be a part): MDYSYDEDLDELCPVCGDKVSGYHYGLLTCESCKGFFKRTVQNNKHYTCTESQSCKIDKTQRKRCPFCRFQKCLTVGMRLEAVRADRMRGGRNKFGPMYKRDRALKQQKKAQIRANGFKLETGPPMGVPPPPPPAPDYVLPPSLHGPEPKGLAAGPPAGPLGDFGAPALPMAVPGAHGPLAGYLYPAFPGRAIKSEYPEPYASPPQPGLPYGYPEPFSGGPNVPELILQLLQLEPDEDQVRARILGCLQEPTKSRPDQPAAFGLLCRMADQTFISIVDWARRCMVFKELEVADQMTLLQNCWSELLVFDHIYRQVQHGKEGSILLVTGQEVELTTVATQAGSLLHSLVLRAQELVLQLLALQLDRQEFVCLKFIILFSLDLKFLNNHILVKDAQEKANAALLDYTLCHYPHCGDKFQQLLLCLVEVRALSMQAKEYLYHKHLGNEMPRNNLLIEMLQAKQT

With `Cc1ccc(-c2cc(-c3ccc(C)cc3)[n+](C)o2)cc1`, the inhibition in assay [1] was 62.4% (active); in assay [2] it was 47.2% (active); in assay [3], -3.35%; in assay [4] it was 47.1% (active); in assay [5], 27.6%; in assay [6], 78.7% (active). Also, the figures for the inhibition in assay [7] and in assay [8] were 65.7% (active) and 67.3% (active), respectively.
Regarding `CC(C)CC(NC(=O)CCCNC(=O)CCC(=O)OC1O[C@H]2OC3(C)CC[C@H]4[C@H](C)CCC(C1C)C24OO3)C(=O)O` (stereo not given in full), the inhibition was 54.4% (active) in assay [1]; 77.2% (active) in assay [2]; 53.3% (active) in [3]; 76.9% (active) in assay [4]; 72.2% (active) in assay [5]; 101% (active) in assay [6]. For the same compound, the inhibition was 91% (active) in assay [7] and 86.4% (active) in [8].
For the compound `Nc1ncnc2c1ccn2[C@@H]1O[C@H](CO)[C@@H](O)[C@H]1O`, the inhibition in assay [1] is 93.6% (active); in assay [2] it was 89.5% (active); in assay [3], 53.4% (active); in assay [4], 86.8% (active); in assay [5] it was 90.9% (active); in [6], 107% (active). For the same compound, the inhibition in assay [7] was 94.2% (active); in [8], 93.6% (active); in [9], 55.5% (active); in assay [10] it was 58.3% (active).
With `CC(=O)OC1CC(OC2C(O)CC(OC3C(O)CC(OC4CCC5(C)C(CCC6C5CC(O)C5(C)C(C7=CC(=O)OC7)CCC65O)C4)OC3C)OC2C)OC(C)C1OC1OC(CO)C(O)C(O)C1O` (stereo not given), the inhibition in assay [1] is 97.8% (active); in assay [2] it was 88.9% (active); in assay [3], 73.8% (active); in assay [4] it was 86.5% (active); in [5] it was 95% (active); in assay [6] it was 109% (active). Moreover, the inhibition in [7] was 97.9% (active); in assay [8], 89.4% (active); in assay [9], 64.3% (active); in assay [10] it was 28.8%.
In the case of `CN(C)c1ccc(/C=C/c2cc[n+](C)c3ccccc23)cc1`, the inhibition in assay [1] is 55.9% (active) and 45.3% (active); in [2], 74% (active) and 71.3% (active); in [3], 40.2% and 45.5%; in assay [4] it was 77.9% (active) and 78.6% (active); in [5], 72.7% (active) and 74.2% (active); in assay [6], 102% (active) and 107% (active). The inhibition in [7] was 86.9% (active) and 89.7% (active); in [8] it was 82% (active) and 84% (active).
For the compound `CCC1CN2CCc3cc(OC)c(OC)cc3C2CC1CC1NCCc2c1[nH]c1ccc(O)cc21` (stereo not given), the inhibition in assay [1] was 98% (active); in [2], 96.7% (active); in assay [3] it was 95.4% (active); in [4] it was 95.9% (active); in assay [5], 95.7% (active); in assay [6], 110% (active). Also, the inhibition in [7] is 98.3% (active); in assay [8], 98.7% (active); in assay [9], 78.1% (active); in [10] it was 73.4% (active).
Turning to `CC(=O)OC1C(=O)OCC23CCC4(C)OC4C2OC2CC(OC(=O)C=CC=CC(=O)OCCC1C)C3(C)C21CO1` (stereo not given), the inhibition in [1] is 98.1% (active); in [2], 96.5% (active); in assay [3], 96.7% (active); in assay [4] it was 96.3% (active); in assay [5], 96.8% (active); in assay [6] it was 110% (active). The figures for the inhibition in assay [7] and in assay [8] were 98.6% (active) and 95.3% (active), respectively.
In the case of `Cc1cc(-c2ccccc2)cc(-c2ccccc2)[n+]1CCc1ccccc1`, the inhibition in [1] is 37.8%; in assay [2], 52.1% (active); in [3], 27.1%; in [4] it was 51.7% (active); in assay [5], 51.1% (active); in assay [6] it was 91.6% (active). The inhibition is 75.2% (active) in assay [7] and 73.2% (active) in assay [8].
Regarding `COc1ccc(-c2cc(-c3ccccc3)[n+](C)c(-c3ccccc3)c2)cc1`, the inhibition in assay [1] was 35.9%; in [2], 57.7% (active); in [3] it was 34.3%; in [4], 51.3% (active); in assay [5], 60.2% (active); in assay [6] it was 96% (active). The inhibition in assay [7] is 84.5% (active); in assay [8], 77.1% (active).
For the compound `COC(=O)C12OCC34C(CC5C(C)=C(O)C(=O)CC5(C)C3C(O)C1O)OC(=O)C(OC(=O)/C=C(\C)C(C)C)C24` (stereo not given), the inhibition in assay [1] is 99% (active); in assay [2] it was 97.6% (active); in assay [3], 98.1% (active); in [4] it was 97.7% (active); in assay [5] it was 96.7% (active); in [6] it was 110% (active). The inhibition is 98.9% (active) in assay [7] and 97.9% (active) in assay [8].
As for `CN(C)c1ccc(/C=C/C=C/c2sc3ccccc3[n+]2C)cc1`, the inhibition in assay [1] is 22.8%; in assay [2], 38.5% (active); in [3], 27.4%; in [4] it was 30.4% (active); in [5], 35.2% (active); in [6], 54.1% (active). Also, the results for the inhibition in [7] and in assay [8] were 63% (active) and 56.9% (active), respectively.
Consider `COc1ccc(C[C@H]2NC[C@H](O)[C@H]2OC(C)=O)cc1`, for which the inhibition in assay [1] is 98.9% (active); in [2] it was 97.4% (active); in assay [3], 96% (active); in assay [4], 96.7% (active); in [5] it was 94.4% (active); in assay [6] it was 110% (active). Besides, the inhibition in [7] is 97.7% (active); in [8], 95.9% (active); in assay [9], 79.2% (active); in assay [10], 78.6% (active).
In the case of `Cc1ccc(-c2cc(-c3ccccc3)cc(-c3ccccc3)[n+]2-c2ccccc2)cc1`, the inhibition was 86.4% (active) in [1]; 89.9% (active) in assay [2]; 67.6% (active) in assay [3]; 85.6% (active) in [4]; 83.6% (active) in [5]; 110% (active) in assay [6]. Besides, the inhibition is 91.4% (active) in assay [7], 95.2% (active) in assay [8], 70% (active) in assay [9] and 61.8% (active) in assay [10].
For `CC1CCOC(=O)C=CC=CC(=O)OC2CC3OC4C5OC5(C)C(O)CC4(COC(=O)C1O)C2(C)C31CO1` (stereo not given), the inhibition was 98.8% (active) in assay [1]; 97.3% (active) in assay [2]; 97.2% (active) in [3]; 97.1% (active) in assay [4]; 80.4% (active) in assay [9]; 75.2% (active) in assay [10].
